AMA1-RON2 inh = disrupts binding of P. falciparum AMA1 to RON2; 360,000 tested, 0.2% active; AlphaScreen AMA1-biotinylated RON2 peptide binding; Potency, µM (titrated, usually from 58.2 µM), without a hit: at the top dose activity change, negative = inhibition, usual class: inhibitors;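 note: 0% = vehicle wells and -100% = peptide control; nearly all actives have a fitted effect of over 45% in size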
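AMA1 (3D7) with his tag at 25 nM final met compounds first, then biotinylated RON2 peptide at 25 nM; detection used donor plus acceptor beads, 10 µg/mL apiece, read by AlphaScreen after 30 min at room temperature.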
Sm TGR block = blocks Schistosoma mansoni thioredoxin glutathione reductase; purified TGR, DTNB reduction, TNB absorbance 405 nm; Potency, µM (titrated, usually from 114 µM), inactives show at the highest dose activity change, negative = inhibition, most hits filed as inhibitors; 360,000 tested, 3% active; note: % is set by controls: 0 for no effect and ±100 for the full control effect; nearly all actives have a fitted effect of over 60% in size
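Kinetic colorimetric format: TGR-catalysed, NADPH-driven DTNB reduction monitored via TNB absorbance. Enzyme dispensed at 20 nM; compound exposure 15 min at room temperature before reaction start.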
Pf growth 48h = P. falciparum growth inhibition at 48 hours (one generation) | P. falciparum luciferase growth in erythrocytes, 48 h | Potency, µM (doses to about 28.7 µM), for the others: at the top dose activity change, negative = inhibition, hits mostly inhibitors | 310,000 tested, 5.9% active; note: % is set by controls: 0 for no effect and ±100 for the full control effect
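Growth was read as firefly luciferase luminescence after a 48 h, 37 C, 5% CO2 exposure of compounds to reporter-bearing P. falciparum cultures (0.1% parasitemia, 2% hematocrit final) in Albumax-supplemented RPMI 1640.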
NS1 inh = influenza NS1 inhibition; AID 2326; 270,000 tested, 0.4% active; Potency, µM (doses to about 46.1 µM), for the others: at the top dose activity, positive = more growth; calls by dose curve; note: actives are rising curves; nearly all actives have a fitted effect of over 50% in size
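Read-out: OD600 growth recovery of NS1-expressing budding yeast. Cells grown overnight at 30C in -URA glucose medium, washed, resuspended and diluted 1:100 in 2% galactose assay medium, pH 6.0. Same strain lacking NS1 served as positive control.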
Pf growth 96h = P. falciparum growth inhibition at 96 hour, primary screen for plastid delayed-death inhibitors; P. falciparum luciferase reporter growth, 96 h; Potency, µM (series often up to 28.7 µM), without a hit: at the top dose activity change, negative = inhibition, hits mostly inhibitors; 320,000 tested, 6.9% active; AID 504834; note: % is set by controls: 0 for no effect and ±100 for the full control effect
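Two parasite generations (96 h, 37 C, 5% CO2) of compound exposure in infected erythrocytes (0.05% parasitemia, 2% hematocrit). Luciferase-reporter P. falciparum; decreased luminescence indicates inhibited growth, aimed at apicoplast-acting delayed death.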
Starred values were filed as active, the others as inactive; ? = inconclusive; / = no result shown; [ ] = remark or other dose. Sampled rows, rich in hits. Any-hit rate of the full collection: about 11%. Unless noted, calls come from the whole dose curve; as a rule, active = well fitted curve in the direction sought with a large enough effect; inconclusive = small, poorly fitted or top-dose-only effect, or another doubt; inactive = no such curve, though single readings can be large; an effect the other way counts as inactive or inconclusive. Potency is the fitted concentration of half-maximal effect.

SMILES	AMA1-RON2 inh	Sm TGR block	Pf growth 48h	NS1 inh	Pf growth 96h
Cc1ccc(C2(c3ccccc3)NC(=O)N(CC(=O)N(C)C3CCS(=O)(=O)C3)C2=O)cc1C (stereo unspecified)	-7%	3%	?	/	?
COCCn1nnnc1C(c1ccc2ncccc2c1)N1CCN(c2ccccc2F)CC1 (stereo unspecified)	?	1%	-11%	-17%	?
COc1ccccc1Nc1nc(N)nc(CSc2nccc(C)n2)n1	9%	-8%	6%	-9%	0.93µM*
CCOC(=O)N1CCN(C(=O)CN(C2CCCCC2)S(=O)(=O)c2c(C)cc(C)cc2C)CC1	11%	-26%	/	-11%	10µM*
CC(C)CC1NC(=O)N(CC(=O)Nc2cc([N+](=O)[O-])ccc2F)C1=O (stereo unspecified)	-4%[11.6 µM]	/	/	/	/
O=C(COC(=O)c1ccc(S(=O)(=O)N2CCCCC2)cc1)NCc1ccccc1	-3%	/	/	/	/
CC(Sc1ccc(S(=O)(=O)N2CCCC2)cn1)C(N)=O (stereo unspecified)	9%[11.6 µM]	-6%	-5%	/	-13%
COc1ccc(S(=O)(=O)NCc2nc3nc(C)cc(C)n3n2)cc1OC	0%	2%	13%	-2%	5.2µM*
COc1ccccc1CNC(=O)C1CCN(Cc2nc(-c3ccc(OC)c(OC)c3)oc2C)CC1	/	-7%	/	/	/
CCN(CC)CCCNC(=O)c1cc2c(=O)n(C)c3ccccc3c2n1C	5%	-32%	/	4%	10µM*
Cc1ccc(NC(=O)CNc2cccc(S(=O)(=O)N3CCCC3)c2)cc1F	-4%	2%	9.3µM*	/	5.2µM*
CC(=O)SC1CC(=O)N(c2c(C)cccc2C)C1=O (stereo unspecified)	-2%	14µM*	1.9µM*	2%	13%
CCCCCCOC(=O)/C=C/c1c(C)[nH]c(=O)[nH]c1=O	4%	-2%	9.3µM*	0%	66%
CCN(CC(=O)Nc1ccc(Br)cc1F)CC(=O)NC1CCS(=O)(=O)C1 (stereo unspecified)	25%	0%	-23%	/	-9%
O=CN[C@@H](Cc1cnc[nH]1)C(=O)O	/	/	/	6%	/
CC1=NN(C(=O)c2ccc(Br)cc2)C(O)(C(F)(F)OC(F)(F)F)C1 (stereo unspecified)	86%	-24%	4.7µM*	-14%	?
COc1ccc(S(=O)(=O)N2CCCCC2)cc1NC(=O)C1CC1C (stereo unspecified)	-1%	2%	6%	/	-17%
Cc1ccc(CNC(=O)CC(C)S(=O)(=O)c2ccc3c(c2)NC(=O)CO3)cc1 (stereo unspecified)	3%	4%	6%	-9%	9.3µM*
CCN(CC)P(=O)(c1ccccc1)c1c(C)nc2ccccn12 (stereo unspecified)	-2%	-1%	-27%	6%	-8%
COc1ccccc1CCNC(=O)Cn1ccc2cc(S(=O)(=O)N3CCCCC3)ccc21	/	0%	/	/	/
O=C1CCCN1CCCNc1ccc2nnc(CCC(=O)N3CCN(c4ccc(F)cc4)CC3)n2n1	-5%	-20%	-7%	9%	9%
O=C(COc1ccccc1F)Nc1ccc2nc(SCCOc3ccccc3)sc2c1	/	9%	/	/	/
Cn1c(=O)c2c(nc(Br)n2Cc2ccc3ccccc3c2)n(C)c1=O	-11%	-26%[11.4 µM]	/	-5%	5.2µM*
CC1CCCN(C(=O)C23CCC(C)(C(=O)C2)C3(C)C)C1 (stereo unspecified)	0%	-3%	8%	4%	9.3µM*
CCOCCCn1c(C)nc2c(c1=O)c1nc3ccccc3nc1n2-c1ccc2c(c1)OCCO2	3%	2%	5.2µM*	3%	?
O=C(Nc1cc(-c2ccccc2)nn1-c1c(Cl)cccc1Cl)c1ccc(F)cc1	-1%	/	/	/	/
O=C(COC(=O)CN1C(=O)COc2ccccc21)NC1CCCCC1	6%	7%	15%	/	?
C/C(=N\NC(=O)COc1ccccc1-c1ccccc1)c1ccccn1	56%	6%	2.1µM*	/	?
CCCSc1ncc(Cl)c(C(=O)Nc2c(C(=O)Nc3ccc(C)cc3)oc3ccccc23)n1	/	4%	/	/	/
Cc1ccc(C)c2sc(NC(=O)c3ccc(N4CCCCC4)c([N+](=O)[O-])c3)nc12	-4%	6%	2.6µM*	6%	?

Screening results (PubChem)
